Screening results from PubChem.
Sampled rows, rich in hits. Any-hit rate of the full collection: about 0.86%.
TLR9-MyD88 inh – blocks human TLR9 binding to MyD88; Q9NR96+Q99836; 340,000 compounds, 0.21% hits; CHO BLA complementation TLR9-MyD88, CCF4 FRET ratio; inhibition, % at 4.98 µM;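 active = inhibition above the mean over all tested compounds plus 3 SD, cut at about 21% in these data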;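 also: 0% = DMSO only wells and 100% = clavulanate BLA inhibitor control wells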
IDE cell activ – boosts human insulin-degrading enzyme activity in HEK cells; 340,000 compounds, 0.073% hits; FAbeta-B cleavage, fluorescence polarization; 0% vehicle, 100% cell-free pure enzyme wells; P14735; activation, % at 5.96 µM;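 active = activation above the mean of all tested compounds plus 3 SD, set per screening campaign, cut at about 17% in these data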
IDE inh – inhibitors of human insulin-degrading enzyme in cells; inhibition, % at 5.59 µM; HEK cells, FAbetaB cleavage, fluorescence polarization; AID 434962; 320,000 compounds, 0.41% hits;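 active = percent inhibition above the average of all tested compounds plus 3 SD, set per screening campaign, cut at about 16% in these data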;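 also: IDE supplied by intact live HEK cells; FP after avidin binding of uncleaved biotin substrate so inhibition keeps polarization high; 0% = DMSO wells and 100% = 60 µM reference IDE inhibitor Ii1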
TLR4-MyD88 BLA – blocks binding of human TLR4 to MyD88. HeLa CL3-4 TLR4/MyD88 BLA complementation, FRET ratio. inhibition, % at 8.4 µM. 200,000 compounds, 0.18% hits. AID 861; in the data active = inhibition above about 25%;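 also: 0% = vehicle and 100% = reference inhibitor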
NOD2-RIPK2 inh – NOD2-RIPK2 protein interaction inhibition | O43353 | CHO BLA complementation NOD2-RIPK2, CCF4 ratio | inhibition, % at 4.98 µM | 360,000 compounds, 0.38% hits; in the data active = inhibition above about 21%;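 also: 0% = vehicle only and 100% = reference blocker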
Target sequence (O43353 whole entry, looked up): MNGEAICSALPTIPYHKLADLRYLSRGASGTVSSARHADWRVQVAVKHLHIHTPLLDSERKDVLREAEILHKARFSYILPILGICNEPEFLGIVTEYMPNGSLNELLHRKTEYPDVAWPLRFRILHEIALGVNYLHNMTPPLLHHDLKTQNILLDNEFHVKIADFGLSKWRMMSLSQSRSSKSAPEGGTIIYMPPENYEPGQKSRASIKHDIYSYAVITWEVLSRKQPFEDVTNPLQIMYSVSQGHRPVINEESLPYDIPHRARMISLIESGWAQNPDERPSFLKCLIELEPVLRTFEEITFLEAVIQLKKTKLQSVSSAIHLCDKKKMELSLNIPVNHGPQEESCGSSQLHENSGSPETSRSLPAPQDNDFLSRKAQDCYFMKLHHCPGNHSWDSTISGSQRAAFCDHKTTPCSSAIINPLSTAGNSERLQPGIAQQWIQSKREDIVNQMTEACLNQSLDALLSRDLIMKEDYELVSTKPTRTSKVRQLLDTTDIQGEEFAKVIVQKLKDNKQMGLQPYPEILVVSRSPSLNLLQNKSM
IDE cell inh cf – confirmation of human insulin-degrading enzyme inhibitors in cells; HEK cells, FAbetaB cleavage, fluorescence polarization; 1,200 compounds, 51% hits; shares compounds with IDE inh; AID 435028; inhibition, % at 5.59 µM;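 active = mean inhibition across triplicate wells above the cutoff set by the earlier primary insulin-degrading enzyme screen, cut at about 16% in these data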;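 also: 0% = DMSO wells and 100% = 60 µM reference IDE inhibitor Ii1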
HEK cytotox – HEK cell cytotoxicity, counter-screen for IDE inhibitors. shares compounds with IDE inh. HEK293 cytotoxicity, ATP luminescence. inhibition, % at 5.59 µM. 1,200 compounds, 28% hits. AID 449730; in the data active = inhibition above about 22%;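 also: 0% = vehicle wells and 100% = reference cytotoxic drug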
* marks the source's active call; other numbers are inactive results.

Results for C=CCn1c(O)c(N=NC(=S)Nc2ccc(OC)cc2)c2ccccc21 ?
TLR9-MyD88 inh: 2; IDE cell activ: 4; IDE inh: 17*; TLR4-MyD88 BLA: 8; NOD2-RIPK2 inh: -11; IDE cell inh cf: -1; HEK cytotox: 57*

Results for Brc1ccccc1C1CC(c2ccccc2)=Nc2ccccc2N1 (stereo not drawn) ?
TLR9-MyD88 inh: -5; IDE cell activ: 1; IDE inh: 2; TLR4-MyD88 BLA: 1; NOD2-RIPK2 inh: 4

Results for Cc1ccccc1NC(=O)COC(=O)c1ccc(S(C)(=O)=O)c([N+](=O)[O-])c1 ?
TLR9-MyD88 inh: 13; IDE cell activ: 3; IDE inh: 5; TLR4-MyD88 BLA: 18; NOD2-RIPK2 inh: 7

Results for COc1ccc(C(=O)/C=C(\N)C(F)(F)F)c(O)c1 ?
TLR9-MyD88 inh: -10; IDE cell activ: -2; IDE inh: 2; TLR4-MyD88 BLA: 5; NOD2-RIPK2 inh: -9

Results for O=c1n(Cc2ccccc2)nc2n1-c1ccccc1SC2 ?
TLR9-MyD88 inh: 1; IDE cell activ: 6; IDE inh: -6; NOD2-RIPK2 inh: -12

How did CCCN1CCC2(CC1)C(C#N)=C(N)Oc1c2sc2nc(C)cc(C)c12 do in these assays?
TLR9-MyD88 inh: 3; IDE cell activ: -13; IDE inh: 23*; TLR4-MyD88 BLA: -2; NOD2-RIPK2 inh: -2; IDE cell inh cf: 7; HEK cytotox: 12

What do the screens show for `CCc1ccc(N(CC(=O)N2CCN(Cc3ccccc3)CC2)S(C)(=O)=O)cc1`?
TLR9-MyD88 inh: -6; IDE cell activ: 3; NOD2-RIPK2 inh: 4

Results for CCCCCCN1C=CC=C/C1=C/C=C(C#N)C#N ?
TLR9-MyD88 inh: 6; IDE cell activ: -39; IDE inh: 29*; TLR4-MyD88 BLA: -1; NOD2-RIPK2 inh: 10; IDE cell inh cf: 36*; HEK cytotox: 8

Results for Cn1sc2ccccc2c1=O ?
TLR9-MyD88 inh: 1; NOD2-RIPK2 inh: 2

How did Cc1[nH]c2ccccc2c1/C=N/NC(=O)c1cccc(Br)c1 do in these assays?
TLR9-MyD88 inh: -5; IDE cell activ: 0; IDE inh: 1; NOD2-RIPK2 inh: -8

Results for CN(C)CCCN(C(=O)CCc1ccccc1)c1nc2c(F)cccc2s1 ?
TLR9-MyD88 inh: -5; IDE cell activ: 6; IDE inh: -2; TLR4-MyD88 BLA: -17; NOD2-RIPK2 inh: -9

What do the screens show for `CC1CCN(c2ccc3c(c2)S(=O)(=O)c2cccc(C(=O)NCc4cccc(F)c4)c2C3=O)CC1`?
TLR9-MyD88 inh: 10; IDE cell activ: -13; IDE inh: 24*; NOD2-RIPK2 inh: 16; IDE cell inh cf: 32*; HEK cytotox: 23*

What do the screens show for `O=C(Nc1ccccc1SCC1CSc2nc3ccccc3c(=O)n21)c1ccccc1` (stereo not drawn)?
TLR9-MyD88 inh: 6; IDE cell activ: -37; IDE inh: 18*; TLR4-MyD88 BLA: -1; NOD2-RIPK2 inh: 2; IDE cell inh cf: 10; HEK cytotox: 20

Results for CS(=O)(=O)c1ccc(C(=O)OCC(=O)N2CCOCC2)cc1[N+](=O)[O-] ?
NOD2-RIPK2 inh: 10

What do the screens show for `COc1cccc(C(=O)Nc2cccc(-c3nnc(-c4ccccc4)o3)c2)c1`?
TLR9-MyD88 inh: -1; IDE cell activ: -12; IDE inh: 17*; NOD2-RIPK2 inh: -2; IDE cell inh cf: 1; HEK cytotox: 21

What do the screens show for `COc1cccc(NC(=O)C(C)OC(=O)c2n[nH]c3ccccc23)c1` (stereo not drawn)?
TLR9-MyD88 inh: 4; IDE cell activ: 4; IDE inh: -4; NOD2-RIPK2 inh: -5

How did CCCCNc1c(-c2ccc(OC)c(SC3CCCCC3)c2)nc2cc(C)ccn12 do in these assays?
TLR9-MyD88 inh: 3; IDE cell activ: 5; IDE inh: 5; NOD2-RIPK2 inh: 8

Results for COc1ccccc1N1C(=O)c2cccc3c(N(C)CCO)ccc(c23)C1=O ?
TLR9-MyD88 inh: -7; IDE cell activ: -33; IDE inh: 45*; NOD2-RIPK2 inh: 4; IDE cell inh cf: 47*; HEK cytotox: 10
